High-throughput results: PubChem, National Center for Advancing Translational Sciences (NCATS)
HP1b chromo inh – HTS for Inhibitors of HP1-beta Chromodomain Interactions with Methylated Histone Tails; Chromobox protein homolog 1 (Homo sapiens), P83916; AlphaScreen HP1-beta / biotin-H3K9me3 peptide binding; Potency, µM (series often up to 114 µM), for inactives: at the highest dose activity change, negative = inhibition, most hits filed as inhibitors; 390,000 tested, 0.56% active; AID 540317, 2011; note: potency is the fitted concentration of half-maximal effect; nearly all actives have a fitted effect of over 70% in size
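AlphaScreen: HP1-beta (50 nM) preformed 30 min with biotin-H3(1-18)K9me3 peptide (50 nM) in PBS pH 7.4, 0.01% Tween-20. Compound added for 30 min at RT, then streptavidin donor/nickel chelate acceptor beads (10 ug/mL) for 30 min.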
PI5P4Ka inh – qHTS for Inhibitors of phosphatidylinositol 5-phosphate 4-kinase (PI5P4K) | Phosphatidylinositol 5-phosphate 4-kinase type-2 alpha (Homo sapiens), P48426 | PI5P4Kalpha enzyme, ADP-Glo luminescence, 60 min; active compounds read low | max response, % | 330,000 tested, 1.2% active; active = max response of -50% or lower; inconclusive = between -30% and -50%; inactive = -30% or higher; note: value at the top dose of about 77 µM; % is set by controls: 0 for no effect and ±100 for the full control effect
Target sequence (P48426 whole entry, looked up): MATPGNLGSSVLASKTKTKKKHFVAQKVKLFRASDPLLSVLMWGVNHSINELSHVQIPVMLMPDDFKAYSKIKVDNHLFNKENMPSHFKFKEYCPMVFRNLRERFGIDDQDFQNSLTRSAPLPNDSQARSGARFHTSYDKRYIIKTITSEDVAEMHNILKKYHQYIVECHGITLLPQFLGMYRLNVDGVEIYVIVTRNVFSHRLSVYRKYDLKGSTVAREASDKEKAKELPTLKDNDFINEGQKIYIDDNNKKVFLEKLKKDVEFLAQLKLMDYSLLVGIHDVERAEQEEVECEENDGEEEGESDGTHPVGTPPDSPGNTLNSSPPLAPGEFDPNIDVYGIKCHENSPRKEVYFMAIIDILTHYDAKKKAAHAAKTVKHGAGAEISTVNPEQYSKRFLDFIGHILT
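Compounds were pin-transferred onto PI5P4Kalpha and substrate in HEPES pH 7.4 buffer with EGTA, CHAPS and 5% DMSO. ATP (5 microM final) started the reaction, which ran 60 minutes at room temperature before ADP-Glo detection.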
GCN5L2 inh – qHTS Assay for Inhibitors of GCN5L2 | 390,000 tested, 0.21% active | Potency, µM (highest dose often 58.9 µM), without a hit: at the highest dose activity change, negative = inhibition, most hits filed as inhibitors | AID 504327, 2011 | Histone acetyltransferase KAT2A (Homo sapiens), Q92830 | GCN5L2 HAT assay, ThioGlo1 CoA-SH fluorescence; note: potency is the fitted concentration of half-maximal effect; % is set by controls: 0 for no effect and ±100 for the full control effect
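Free CoA generated was detected with ThioGlo1 (50uM) fluorescence at Ex340nm/Em540nm, read immediately and after 20 min at room temperature. Enzyme, 20 nM in HEPES pH 7.5 buffer, saw compounds 15 min before adding 75uM H3(1-25) peptide and 70uM acetyl-CoA.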
PLK1 PBD block – qHTS for Inhibitors of PLK1-PDB (polo-like kinase 1 - polo-box domain): Primary Screen. Serine/threonine-protein kinase PLK1 (Homo sapiens), P53350. Plk1 PBD binding of FITC phosphopeptide, fluorescence polarization. Potency, µM, without a hit: max response, negative = inhibition, usual class: inhibitors. 360,000 tested, 2.8% active. AID 720504, 2013; note: potency is the fitted concentration of half-maximal effect; series mostly up to about 57 µM; % is set by controls: 0 for no effect and ±100 for the full control effect; nearly all actives have a fitted effect of over 65% in size
BAZ2B inh – qHTS Assay for Inhibitors of BAZ2B | 360,000 tested, 4.4% active | Potency, µM (doses to about 114 µM), for the others: at the top dose activity change, negative = inhibition, most hits filed as inhibitors | AID 504333, 2011 | AlphaScreen BAZ2B-H3K14Ac peptide displacement; note: potency is the fitted concentration of half-maximal effect; % is set by controls: 0 for no effect and ±100 for the full control effect; nearly all actives have a fitted effect of over 60% in size
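Inhibition is scored as reduced AlphaScreen emission. The BAZ2B/b-H3(5-23)K14Ac complex (50 nM each) in PBS pH 7.4, 0.01% Tween-20 meets compound (up to 110 uM) for 30 min at RT before bead addition.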
JMJD2A Tudor – qHTS Assay for Inhibitors of JMJD2A-Tudor Domain. AlphaScreen JMJD2A-Tudor / H3K4me3 peptide binding. AID 504339, 2011. 390,000 tested, 4.4% active. Lysine-specific demethylase 4A (Homo sapiens), O75164. Potency, µM (highest dose often 114 µM), for the others: at the top dose activity change, negative = inhibition, most hits filed as inhibitors; note: potency is the fitted concentration of half-maximal effect; % is set by controls: 0 for no effect and ±100 for the full control effect; nearly all actives have a fitted effect of over 50% in size
* hit, by the source's call; u = inconclusive; x = not tested or not shown. The list is not random: actives were taken first. Their share in the collection is about 7%. Unless noted, calls come from the whole dose curve; as a rule, active = well fitted curve in the direction sought with a large enough effect; inconclusive = small, poorly fitted or top-dose-only effect, or another doubt; inactive = no such curve, though single readings can be large; an effect the other way counts as inactive or inconclusive.

SMILES | HP1b chromo inh | PI5P4Ka inh | GCN5L2 inh | PLK1 PBD block | BAZ2B inh | JMJD2A Tudor
Cc1ccc(CN2CCN(c3ccccc3)CC2)o1 | u | -8.8 | -6.3% | 0.1% | 50.1µM* | 20µM*
CCN(CC)c1ccc(NC(=O)COc2ccc(N(C)S(=O)(=O)c3cccs3)cc2)cc1 | -21.9% | 0.2 | -5.3% | -10.3% | 10µM* | u
Cc1cccc(C)c1NC(=O)CCCSc1nnc(-c2ccco2)o1 | 17.1% | 6.6 | -6.0% | -2.0% | 8.9% | -16.2%
CCc1ccccc1NC(=O)c1ccc2c(SCC(=O)O)c3c(nc2c1)CCC3 | 1.1% | x | -5.4% | x | -18.8% | -24.8%
Cc1cccc(N2CCN(C(=O)CCS(=O)(=O)c3ccc4c(c3)NC(=O)CO4)CC2)c1C | -6.8% | -17.9 | -4.5% | 11.9µM* | -25.0% | u
O=C(Cc1ccc(S(=O)(=O)N2CCOCC2)s1)Oc1ccc(F)cc1 | 37.4% | 4.4 | -5.0% | -15.3% | 7.2% | -22.8%
CN(C)c1ccc(-c2ccncc2)cc1 | x | x | 3.6% | x | 3.7% | x
O=C(NC(=S)NC1CCCc2ccccc21)c1ccc(F)cc1 (stereo not drawn) | -12.2% | -4.3 | u | u | u | 79.4µM*
Cc1cc(C)nc(NS(=O)(=O)c2ccc(N=Cc3c(C)[nH]n(-c4ccccc4)c3=O)cc2)n1 | -4.6% | -8.8 | 28.6% | 26.7µM* | -6.9% | 79.4µM*
Cn1cc(Cl)c(/C(N)=N/OC(=O)c2ccccc2C(F)(F)F)n1 | 22.3% | 0.3 | 1.5% | -11.4% | -8.0% | -2.8%
CCN(CC)c1ccc(NC(=O)c2ccccc2F)cc1 | -14.3% | -2.5 | -5.5% | -5.0% | 44.7µM* | u
CC(C)(C)c1ccc(COC(=O)Nc2ccc(F)cc2)cc1 | 26.5% | 2.8 | -2.6% | 2.9% | 27.0% | 11.2%
Cn1cccc1/C=N/NC(=O)c1cc(-c2cccs2)nc2ccccc12 | u | 3.4 | -15.8% | -8.6% | 22.4µM* | u
CC(=O)N1N=C(c2ccccc2OC(=O)/C=C/c2ccccc2)CC1c1ccccc1 (stereo not drawn) | -8.6% | 3.1 | u | -14.3% | u | -26.4%
C=CCNCCCCOc1ccc(Br)cc1C | u | 1.8 | -2.6% | 4.0% | 79.4µM* | 2.51µM*
C#CCOCCOCCOCCNc1nc(N2CCN(C(=O)[C@H]([C@@H](C)CC)n3cc(CCCN=C(N)N)nn3)CC2)nc(N2CCN(C(=O)[C@H](CCCCN)n3cc(CCCC)nn3)CC2)n1 | 17.3% | 65.5 | 0.1% | 1.1% | -38.1% | -31.0%
CCOC(=O)N1CCN(C(=O)NC2CCCCC2)CC1 | 19.8% | -1.3 | 14.2% | -0.8% | 11.0% | -2.9%
NC(=O)c1ccc(N2CCCCC2)c(N2C(=O)C3CC=CCC3C2=O)c1 (stereo not drawn) | 21.6% | -4.1 | -11.7% | -2.1% | 50.1µM* | -5.0%
Cc1c(Cl)cccc1NC(=O)c1ccc2c(c1)CCN2S(=O)(=O)c1ccccc1 | 34.1% | x | -9.1% | x | -0.8% | -2.8%
O=S(=O)(NCCO)c1ccc2c(c1)Cc1cc(S(=O)(=O)NCCO)ccc1-2 | 2.0% | 2.0 | -2.9% | 6.4% | 2.9% | -7.7%
Cc1ccnc2nc(C(=O)OCC(=O)c3ccc(NC(=O)CC(C)C)cc3)nn12 | -21.2% | -26.6 | -9.0% | 0.7% | x | u
CCn1nc(C(=O)Nc2nc(-c3ccccn3)cs2)c2ccccc2c1=O | 14.6% | -2.0 | 0.8% | -11.6% | -0.2% | -28.4%
COc1cc(C2Nc3ccc4ncccc4c3C3=C2C(=O)CCC3)cc(OC)c1O (stereo not drawn) | 5.1% | 0.2 | -14.3% | -10.9% | -28.4% | -23.2%
COc1ccc(N2CCN(C(C)C(=O)N3CCCC3)CC2)cc1 (stereo not drawn) | u | -23.9 | -1.5% | -6.0% | 31.6µM* | 0.794µM*
CCc1cc(-c2n[nH]c(=S)n2CC)cs1 | -13.9% | 3.4 | -2.3% | u | -11.8% | 8.91µM*
